Results reported in PubChem BioAssay (EPA / NIEHS).
Inconclusive results are not listed. The source made the active and inactive calls. Rule for the calls, unless noted: active = hit-call score of the fitted dose curve at least 0.9, where 1 is the maximum; inactive = score below 0.9.

What was measured:
[1] = molecular target: Estrogen receptor (Homo sapiens) (UniProt P03372); assay: OT_ERa_GFPERaERE_0480: Odyssey Thera (OT) 8-hour HeLa Transcription Induction Assay for Estrogen Receptor (AID 2283381)
Estrogen receptor (Homo sapiens), sequence (P03372 whole entry, looked up): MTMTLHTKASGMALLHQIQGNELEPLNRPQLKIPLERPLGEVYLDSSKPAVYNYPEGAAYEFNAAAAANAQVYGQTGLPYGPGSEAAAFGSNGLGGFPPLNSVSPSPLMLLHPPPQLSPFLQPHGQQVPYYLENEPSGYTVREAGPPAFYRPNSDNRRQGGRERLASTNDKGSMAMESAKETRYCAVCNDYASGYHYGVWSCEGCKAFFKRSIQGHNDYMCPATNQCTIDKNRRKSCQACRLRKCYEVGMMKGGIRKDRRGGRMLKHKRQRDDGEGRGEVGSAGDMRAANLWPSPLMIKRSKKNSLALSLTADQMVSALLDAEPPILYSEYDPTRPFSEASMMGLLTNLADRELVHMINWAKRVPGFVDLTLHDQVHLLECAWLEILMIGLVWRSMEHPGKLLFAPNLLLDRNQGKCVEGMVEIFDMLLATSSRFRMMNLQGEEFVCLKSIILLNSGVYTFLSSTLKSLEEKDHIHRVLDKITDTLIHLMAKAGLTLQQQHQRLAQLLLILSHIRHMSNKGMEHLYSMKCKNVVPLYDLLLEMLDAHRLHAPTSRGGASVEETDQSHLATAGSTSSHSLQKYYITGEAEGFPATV
Outline: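 Human cervical HeLa cells were treated for 8 hours, after which ERE-driven GFP induction was measured by fluorescence microscopy; increases over DMSO baseline defined activity.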

[2] = molecular target: Estrogen receptor (Homo sapiens) (UniProt P03372); assay: OT_ERa_GFPERaERE_0120: Odyssey Thera (OT) 2-hour HeLa Transcription Induction Assay for Estrogen Receptor (AID 2283382; active = hit-call score of the fitted dose curve at least 0.9, where 1 is the maximum)
Outline: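 Cells (human cervical HeLa) receive compound, incubate 2 hours, then are imaged for fluorescent reporter induction. Images are quantified by high content analysis, and activity is fitted as gain of signal against DMSO.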

[3] = molecular target: Bile acid receptor (Homo sapiens) (UniProt Q96RI1); assay: OT_FXR_FXRSRC1_0480: Odyssey Thera (OT) 8-hour HEK293T Protein-Complementation Assay for Farnesoid X receptor/SRC-1 Co-activator (AID 2283383; active = hit-call score of the fitted dose curve at least 0.9, where 1 is the maximum)
Bile acid receptor (Homo sapiens), sequence (Q96RI1 whole entry, looked up): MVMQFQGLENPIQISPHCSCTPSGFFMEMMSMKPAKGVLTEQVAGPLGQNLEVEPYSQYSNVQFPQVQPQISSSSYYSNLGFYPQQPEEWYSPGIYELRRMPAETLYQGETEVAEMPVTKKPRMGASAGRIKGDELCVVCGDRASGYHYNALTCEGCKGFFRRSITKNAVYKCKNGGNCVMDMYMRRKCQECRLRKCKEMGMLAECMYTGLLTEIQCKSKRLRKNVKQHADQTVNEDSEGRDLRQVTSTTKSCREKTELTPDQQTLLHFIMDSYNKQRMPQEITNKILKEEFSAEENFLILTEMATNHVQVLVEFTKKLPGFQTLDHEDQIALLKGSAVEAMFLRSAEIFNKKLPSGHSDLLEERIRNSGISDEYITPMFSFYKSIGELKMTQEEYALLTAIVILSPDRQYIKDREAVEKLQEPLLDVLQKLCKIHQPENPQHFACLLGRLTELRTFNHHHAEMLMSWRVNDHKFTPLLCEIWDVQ
Outline: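 PCA, HEK293T, 8 h compound exposure; FXR–SRC-1 binding reconstitutes split reporter; fluorescence intensity; positive-direction fit vs DMSO.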

[4] = molecular target: Retinoic acid receptor RXR-alpha (Homo sapiens) (UniProt P19793); assay: OT_NURR1_NURR1RXRa_1440: Odyssey Thera (OT) 24-hour HEK293T Protein Complementation Assay for Nurr1/retinoid X receptor (RXR) (AID 2283386; active = hit-call score of the fitted dose curve at least 0.9, where 1 is the maximum)
Retinoic acid receptor RXR-alpha (Homo sapiens), sequence (P19793 whole entry, looked up, the tested form may be a part): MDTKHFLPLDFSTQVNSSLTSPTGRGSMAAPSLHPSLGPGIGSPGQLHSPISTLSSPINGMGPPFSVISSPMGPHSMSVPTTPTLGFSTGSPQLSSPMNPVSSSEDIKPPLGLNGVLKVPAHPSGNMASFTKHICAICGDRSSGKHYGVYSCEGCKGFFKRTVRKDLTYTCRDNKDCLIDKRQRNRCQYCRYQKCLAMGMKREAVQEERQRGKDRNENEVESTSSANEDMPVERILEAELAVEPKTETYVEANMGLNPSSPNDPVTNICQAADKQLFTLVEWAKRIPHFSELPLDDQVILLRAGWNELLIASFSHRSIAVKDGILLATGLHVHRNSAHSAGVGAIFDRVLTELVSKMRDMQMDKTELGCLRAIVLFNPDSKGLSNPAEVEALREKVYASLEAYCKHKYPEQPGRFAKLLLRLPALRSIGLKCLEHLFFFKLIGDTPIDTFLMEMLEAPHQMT
Outline: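 Steps: fragment-tagged Nurr1 and RXRα expressed in HEK293T; compounds added; after 24 h, complemented reporter quantified by fluorescence intensity; signal increase over DMSO fitted as the single endpoint.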

[5] = molecular target: Peroxisome proliferator-activated receptor gamma (Homo sapiens) (UniProt P37231); assay: OT_PPARg_PPARgSRC1_0480: Odyssey Thera (OT) 8-hour Protein-Complementation Assay for Peroxisome Proliferator-activated Receptor Gamma / SRC-1 Co-activator (AID 2283387; active = hit-call score of the fitted dose curve at least 0.9, where 1 is the maximum)
Peroxisome proliferator-activated receptor gamma (Homo sapiens), sequence (P37231 whole entry, looked up, the tested form may be a part): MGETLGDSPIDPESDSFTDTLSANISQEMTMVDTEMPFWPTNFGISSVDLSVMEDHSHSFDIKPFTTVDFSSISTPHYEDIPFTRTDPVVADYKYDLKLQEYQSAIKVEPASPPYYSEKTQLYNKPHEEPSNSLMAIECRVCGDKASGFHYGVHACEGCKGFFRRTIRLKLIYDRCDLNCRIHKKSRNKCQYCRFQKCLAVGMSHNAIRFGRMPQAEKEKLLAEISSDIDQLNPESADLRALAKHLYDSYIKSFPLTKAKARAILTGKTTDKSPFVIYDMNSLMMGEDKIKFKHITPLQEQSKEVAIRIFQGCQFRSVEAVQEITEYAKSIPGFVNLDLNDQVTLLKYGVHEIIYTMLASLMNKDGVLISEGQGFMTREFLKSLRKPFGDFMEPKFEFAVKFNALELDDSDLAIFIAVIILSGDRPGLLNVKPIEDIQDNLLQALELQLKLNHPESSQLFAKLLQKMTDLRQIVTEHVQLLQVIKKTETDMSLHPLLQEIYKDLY
Outline: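 HEK293T transiently transfected with PPARg and SRC-1 fused to Venus YFP fragments, compounds 8 h at 37C. Fixed, Draq5-stained cells imaged; nuclear/cytoplasmic 488 nm fluorescence ratio over at least 350 cells per image; gain fitted versus DMSO.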

[6] = molecular target: Peroxisome proliferator-activated receptor gamma (Homo sapiens) (UniProt P37231); assay: OT_PPARg_PPARgSRC1_1440: Odyssey Thera (OT) 24-hour Protein-Complementation Assay for Peroxisome Proliferator-activated Receptor Gamma/ SRC-1 Co-activator (AID 2283388; active = hit-call score of the fitted dose curve at least 0.9, where 1 is the maximum)
Outline: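 HEK293T transiently transfected with PPARg/SRC-1 split-Venus YFP fusions 48 h before dosing, then treated 24 h at 37C. Fixed cells imaged; nuclear/cytoplasmic 488 nm fluorescence ratio, gain of signal versus DMSO.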

[7] = read-out: Tumor necrosis factor receptor superfamily member 6 (Homo sapiens) (UniProt P25445); assay: LTEA_HepaRG_FAS: Life Technologies and Expression Analysis (LTEA) Assay for Fas cell surface death receptor (FAS) using HepaRG (AID 2283447); conditions: mRNA level, 48 h; actives raise or lower the signal
Outline: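 Differentiated HepaRG cells in serum-free induction medium were exposed 48 h to 8 half-log concentrations up to 100 uM in 0.5% DMSO, in duplicate. FAS mRNA was measured by qRT-PCR normalised to ACTB, GAPDH and POLR2A; bidirectional fit versus DMSO.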

[8] = read-out: Fatty acid synthase (Homo sapiens) (UniProt P49327); assay: LTEA_HepaRG_FASN: Life Technologies and Expression Analysis (LTEA) Assay for Fatty Acid Synthase (FASN) using HepaRG (AID 2283448); conditions: mRNA level, 48 h; actives raise or lower the signal
Outline: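 Cells were plated, cultured 48 h, switched to serum-free induction medium, then dosed in duplicate (max 100 uM, half-log dilutions, 0.5% DMSO) for 48 h. RNA was then isolated and FASN quantified by qRT-PCR.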

[9] = read-out: Cyclin D2 (CCND2), CCND2 (gene 894); assay: LTEA_HepaRG_CCND2: Life Technologies and Expression Analysis (LTEA) Assay for Cyclin D2 (CCND2) using HepaRG (AID 2283449); conditions: mRNA level, 48 h; actives raise or lower the signal;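 note: CCND2 transcript measured by TaqMan qRT-PCR and normalised to three housekeeping genes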
Outline: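 HepaRG, 48 h dosing, 8-pt half-log curve from 100 uM, 0.5% DMSO; duplicate wells. Readout: CCND2 transcript by microfluidic qRT-PCR, housekeeping-normalised; bidirectional fit vs DMSO baseline.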

[10] = molecular target: Retinoic acid receptor RXR-alpha (Homo sapiens) (UniProt P19793); assay: OT_NURR1_NURR1RXRa_0480: Odyssey Thera (OT) 8-hour HEK293T Protein Complementation Assay for Nurr1/retinoid X receptor (RXR) (AID 2283385; active = hit-call score of the fitted dose curve at least 0.9, where 1 is the maximum)
Outline: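 Interaction of bait and prey reconstitutes a functional reporter, whose fluorescence was measured in HEK293T cells dosed with compound for 8 hours. Signal gain relative to DMSO defined the single endpoint.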

[11] = CEETOX_H295R_11DCORT: CeeTox H295R High-throughput Steroidogenesis Assay for 11-Deoxycortisol (11DCORT) (AID 2283432); conditions: actives raise or lower the signal;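 for AC50: 11-deoxycortisol secreted into the medium measured by LC-MS/MS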
Outline: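 H295R cells prestimulated 48 h with 10 uM forskolin, then exposed 48 h to chemical in 0.1% DMSO. 11-Deoxycortisol in medium quantified by HPLC-MS/MS after MTBE extraction; bidirectional fit versus DMSO. MTT viability read in same wells.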

[12] = CEETOX_H295R_OHPREG: CeeTox H295R High-throughput Steroidogenesis Assay for OH-Pregnenolone (OHPREG) (AID 2283434); conditions: actives raise or lower the signal
Outline: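 H295R, 10 uM forskolin pre-stim 48 h; test chemical 48 h, 0.1% DMSO final. MTBE extraction, reverse-phase C18 HPLC-ESI+ MS/MS of medium. Gain/loss vs DMSO; viability by MTT in same wells.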

[13] = CEETOX_H295R_OHPROG: CeeTox H295R High-throughput Steroidogenesis Assay for OH-Progesterone (OHPROG) (AID 2283435); conditions: actives raise or lower the signal;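 for AC50: human adrenal H295R cells primed 48 h with 10 µM forskolin; 17alpha-hydroxyprogesterone secreted into medium measured by HPLC-MS/MS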
Outline: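 Steps: seed H295R cells and adhere overnight; stimulate with 10 uM forskolin for 48 h; replace with chemical-containing medium (0.1% DMSO) for 48 h; extract medium with MTBE; quantify 17alpha-hydroxyprogesterone by reverse-phase C18 HPLC-MS/MS against a 7-point curve.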

[14] = CEETOX_H295R_CORTIC: CeeTox H295R High-throughput Steroidogenesis Assay for Corticosterone (CORTIC) (AID 2283437); conditions: actives raise or lower the signal;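 note: corticosterone secreted into medium quantified by mass spectrometry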;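 for AC50: human H295R adrenal cells prestimulated with forskolin before chemical exposure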
Outline: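 48 h forskolin (10 uM) prestim, then 48 h chemical exposure, final DMSO 0.1%. Readout: corticosterone in medium by LC-MS/MS after MTBE extraction. Gain/loss fit vs DMSO; MTT viability in same wells.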

[15] = CEETOX_H295R_CORTISOL: CeeTox H295R High-throughput Steroidogenesis Assay for Cortisol (AID 2283438); conditions: actives raise or lower the signal
Outline: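 Cortisol synthesis by H295R cells is measured 48 h after chemical dosing, following a 48 h stimulation with 10 uM forskolin. Hormone is extracted and quantified by HPLC-MS/MS, and activity is fitted bidirectionally against the DMSO control.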

[16] = CEETOX_H295R_DOC: CeeTox H295R High-throughput Steroidogenesis Assay for DOC (AID 2283439); conditions: actives raise or lower the signal
Outline: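 Steps: seed H295R, adhere overnight; 10 uM forskolin 48 h; replace with chemical medium (0.1% DMSO) 48 h; collect medium, MTBE extraction, HPLC-MS/MS for DOC. Viability then checked by MTT; cytotoxic chemicals diluted until viability ≥70%.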

[17] = CEETOX_H295R_ESTRADIOL: CeeTox H295R High-throughput Steroidogenesis Assay for Estradiol (AID 2283440); conditions: actives raise or lower the signal;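 note: estradiol secreted into medium quantified by LC-MS/MS after dansyl derivatisation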
Outline: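 H295R cells pre-stimulated 48 h with 10 uM forskolin, then exposed 48 h to chemical in 0.1% DMSO. Medium estradiol quantified by MTBE extraction, dansyl derivatisation and HPLC-MS/MS; bidirectional fit versus DMSO; MTT viability required >/=70%.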

[18] = CEETOX_H295R_ESTRONE: CeeTox H295R High-throughput Steroidogenesis Assay for Estrone (AID 2283441); conditions: actives raise or lower the signal
Outline: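 Estrone secreted into medium quantified by LC-MS/MS after dansyl chloride derivatization, following 48 h chemical exposure (0.1% DMSO final) of forskolin-prestimulated (10 uM, 48 h) H295R cells; gain or loss fitted against DMSO; MTT viability in same wells.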

[19] = CEETOX_H295R_PROG: CeeTox H295R High-throughput Steroidogenesis Assay for Progesterone (PROG) (AID 2283442); conditions: actives raise or lower the signal;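 for AC50: human H295R adrenal cells primed with 10 µM forskolin before dosing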
Outline: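 H295R adrenal cells prestimulated 48 h with 10 uM forskolin, then exposed 48 h to test chemical in 0.1% DMSO. Progesterone in medium quantified by HPLC-MS/MS after MTBE extraction; viability checked by MTT in same wells.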

[20] = CEETOX_H295R_ANDR: CeeTox H295R High-throughput Steroidogenesis Assay for Androstenedione (ANDR) (AID 2283436); conditions: actives raise or lower the signal;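 note: human H295R adrenal cells exposed for 48 h with androstenedione measured in medium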
Outline: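 48 h chemical exposure, H295R cells, DMEM/F12 + ITS+ and Nu-Serum. Medium androstenedione: MTBE extraction, C18 reverse-phase HPLC, ESI+ MS/MS. Fit bidirectional vs DMSO; MTT viability in same wells.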

Measured: AC50

Fatty acid synthase (Homo sapiens), sequence (P49327 whole entry, looked up): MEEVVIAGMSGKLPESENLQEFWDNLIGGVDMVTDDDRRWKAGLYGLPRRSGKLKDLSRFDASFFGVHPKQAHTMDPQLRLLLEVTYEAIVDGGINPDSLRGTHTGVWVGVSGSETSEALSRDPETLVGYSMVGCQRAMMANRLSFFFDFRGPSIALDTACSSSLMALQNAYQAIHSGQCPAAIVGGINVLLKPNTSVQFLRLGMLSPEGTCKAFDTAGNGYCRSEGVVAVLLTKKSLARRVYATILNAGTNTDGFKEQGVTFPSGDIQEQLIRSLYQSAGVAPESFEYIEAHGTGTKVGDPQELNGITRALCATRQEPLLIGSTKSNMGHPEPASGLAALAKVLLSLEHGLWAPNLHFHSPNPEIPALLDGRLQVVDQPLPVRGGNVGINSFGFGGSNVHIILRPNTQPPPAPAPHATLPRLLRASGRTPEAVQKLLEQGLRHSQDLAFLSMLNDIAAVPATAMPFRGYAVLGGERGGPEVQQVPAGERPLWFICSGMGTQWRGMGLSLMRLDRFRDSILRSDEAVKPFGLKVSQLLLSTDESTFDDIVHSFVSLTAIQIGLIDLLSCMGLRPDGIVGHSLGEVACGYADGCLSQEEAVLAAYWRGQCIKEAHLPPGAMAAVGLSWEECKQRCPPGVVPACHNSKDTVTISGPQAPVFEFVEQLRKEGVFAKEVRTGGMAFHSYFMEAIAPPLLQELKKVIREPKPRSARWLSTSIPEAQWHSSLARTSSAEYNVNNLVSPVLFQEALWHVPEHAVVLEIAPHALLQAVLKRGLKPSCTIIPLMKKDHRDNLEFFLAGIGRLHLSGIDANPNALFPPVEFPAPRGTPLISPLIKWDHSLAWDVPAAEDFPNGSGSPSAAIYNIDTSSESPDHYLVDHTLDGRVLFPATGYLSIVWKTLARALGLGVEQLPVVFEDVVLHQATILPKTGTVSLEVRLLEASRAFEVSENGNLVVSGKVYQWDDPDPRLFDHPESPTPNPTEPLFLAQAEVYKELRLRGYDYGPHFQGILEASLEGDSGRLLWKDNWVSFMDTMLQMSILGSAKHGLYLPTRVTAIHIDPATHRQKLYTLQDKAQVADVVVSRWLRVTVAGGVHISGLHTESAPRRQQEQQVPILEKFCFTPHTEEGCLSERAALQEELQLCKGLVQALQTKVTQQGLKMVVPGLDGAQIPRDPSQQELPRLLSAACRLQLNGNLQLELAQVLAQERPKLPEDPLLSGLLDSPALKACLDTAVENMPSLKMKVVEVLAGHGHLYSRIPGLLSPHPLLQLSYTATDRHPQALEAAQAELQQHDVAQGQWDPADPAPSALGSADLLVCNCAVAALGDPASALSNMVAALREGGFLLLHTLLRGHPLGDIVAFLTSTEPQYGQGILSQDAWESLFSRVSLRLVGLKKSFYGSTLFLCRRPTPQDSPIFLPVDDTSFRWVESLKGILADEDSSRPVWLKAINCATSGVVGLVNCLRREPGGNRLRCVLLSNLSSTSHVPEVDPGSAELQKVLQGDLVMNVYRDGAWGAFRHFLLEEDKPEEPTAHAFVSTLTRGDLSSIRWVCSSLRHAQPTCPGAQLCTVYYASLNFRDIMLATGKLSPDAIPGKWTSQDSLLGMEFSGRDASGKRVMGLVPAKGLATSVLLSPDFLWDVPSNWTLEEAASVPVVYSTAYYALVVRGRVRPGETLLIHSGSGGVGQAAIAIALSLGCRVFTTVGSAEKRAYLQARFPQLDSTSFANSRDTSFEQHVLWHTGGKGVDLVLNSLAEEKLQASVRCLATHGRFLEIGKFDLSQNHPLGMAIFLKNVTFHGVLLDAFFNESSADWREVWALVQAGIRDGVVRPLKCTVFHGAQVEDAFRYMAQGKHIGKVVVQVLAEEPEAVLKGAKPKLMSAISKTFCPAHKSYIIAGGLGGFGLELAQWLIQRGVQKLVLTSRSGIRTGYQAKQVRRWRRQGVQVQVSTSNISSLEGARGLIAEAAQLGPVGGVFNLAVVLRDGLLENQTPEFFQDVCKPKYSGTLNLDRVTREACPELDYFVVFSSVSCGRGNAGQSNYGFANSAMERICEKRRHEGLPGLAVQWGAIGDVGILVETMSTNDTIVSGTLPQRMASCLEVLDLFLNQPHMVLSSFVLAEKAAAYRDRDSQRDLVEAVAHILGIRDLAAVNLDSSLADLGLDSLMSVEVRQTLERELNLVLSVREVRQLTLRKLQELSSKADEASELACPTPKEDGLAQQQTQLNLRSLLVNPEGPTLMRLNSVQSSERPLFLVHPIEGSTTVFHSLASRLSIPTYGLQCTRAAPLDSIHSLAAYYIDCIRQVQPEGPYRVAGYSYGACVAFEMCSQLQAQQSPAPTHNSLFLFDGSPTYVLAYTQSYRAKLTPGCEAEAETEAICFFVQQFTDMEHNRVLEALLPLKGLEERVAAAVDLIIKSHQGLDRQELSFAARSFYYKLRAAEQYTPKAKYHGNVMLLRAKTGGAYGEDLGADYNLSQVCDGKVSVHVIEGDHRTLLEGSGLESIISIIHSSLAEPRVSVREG

CC(C)(C)OOC(C)(C)C
inactive: [1] | [2] | [3] | [4] | [5] | [6] | [7] | [8] | [9]

COCCOCCO
inactive: [1] | [2] | [10] | [4] | [5] | [6] | [7] | [8]

ClC(Cl)(Cl)c1ccccc1
inactive: [1] | [2] | [3] | [7] | [8] | [9]

CCCCN(CC)C(=O)SCCC
inactive: [1] | [2] | [3] | [6]

Nc1cc2c3c(c1)C(c1ccccc1)=N[C@@H](NC(=O)c1cccnc1)C(=O)N3CC2
active: [10] 50 µM | [11] 62 µM | [12] 27.6 µM | [13] 4.41 µM | [14] 18.3 µM | [15] 76.8 µM | [16] 33.8 µM | [19] 3.44 µM
not listed: [3] | [5] | [20]
inactive: all other assays above

CN(C)C(=O)Cl
inactive: [1] | [2] | [10] | [6] | [7] | [8] | [9]

COC(N)=O
inactive: [1] | [2] | [4] | [6]

c1cc2c3c(cccc3c1)CC2
inactive: [1] | [2] | [10] | [4] | [6] | [7] | [8] | [9]

[N-]=[N+]=[N-]
inactive: [1] | [2] | [6] | [7] | [8] | [9]

CCC1(c2ccccc2)C(=O)N=C(O)NC1=O (stereo not given)
inactive: [1] | [2] | [10] | [4] | [6] | [7] | [8] | [9]

c1ccc(OP(Oc2ccccc2)Oc2ccccc2)cc1
not listed: [3] | [5] | [20]
inactive: all other assays above

Cc1cccc(N)c1
inactive: [1] | [2] | [6] | [12] | [13] | [19] | [8] | [9]

CCOP(=S)(NC(C)C)Oc1ccccc1C(=O)OC(C)C (stereo not given)
inactive: [12] | [15] | [16] | [17] | [18]
active: [11] 12.8 µM | [13] 4.65 µM | [14] 6.94 µM | [19] 6.65 µM

CSC(C)(C)C=NO
inactive: [1] | [2] | [10] | [6] | [7] | [8]

ClC(Cl)c1ccccc1
inactive: [1] | [2] | [10] | [5] | [6] | [7] | [8] | [9]

CC(C)Nc1ccc(Nc2ccccc2)cc1
inactive: [11] | [12] | [13] | [14] | [15] | [16] | [17] | [18] | [19]

CC(C)(C)c1ccc(O)cc1
active: [13] 24.2 µM
inactive: [10] | [4] | [5] | [6] | [12] | [19] | [7] | [8] | [9]

OCC1CO1 (stereo not given)
inactive: [1] | [2] | [10] | [4] | [6] | [7] | [8] | [9]

CC(=O)c1ccc(-c2ccccc2)cc1
active: [13] 25.8 µM | [20] 50 µM | [14] 18.9 µM | [16] 36.5 µM
inactive: [11] | [12] | [15] | [19]
